Source: PubChem BioAssay (NCATS)
Results filed as inconclusive are left out. Where a call stands in place of a potency, no number is given. Calls of active or inactive are those of the source. The call rests on the fitted dose curve; in most records, active means well fitted inhibition curve with a large enough effect; inconclusive means small, poorly fitted or top-dose-only effect; inactive means no such curve, though single readings can be large or run the other way.

Biological target: Furin (Homo sapiens) (UniProt P09958)
Test: Furin counterscreen qHTS for Zika virus inhibitors (AID 1347149); further: nearly all actives have a fitted effect of over 70% in size
Details: furin enzymatic counterscreen, fluorogenic substrate; series mostly up to 57.5 µM
Outline: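 Fluorogenic cleavage of BOC-RVRR-AMC (2 microM final, Km ~15 µM) was monitored (ex 340, em 450 nm) at 37C after 15 min RT preincubation of 5 nM furin with compounds in HEPES pH 7.0 buffer with CaCl2 and Triton X-100. Percent inhibition was fitted to a 4-parameter Hill curve.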
Potency means the concentration at half of the fitted maximal effect.

Chain of Furin (Homo sapiens) (P09958 whole entry, looked up): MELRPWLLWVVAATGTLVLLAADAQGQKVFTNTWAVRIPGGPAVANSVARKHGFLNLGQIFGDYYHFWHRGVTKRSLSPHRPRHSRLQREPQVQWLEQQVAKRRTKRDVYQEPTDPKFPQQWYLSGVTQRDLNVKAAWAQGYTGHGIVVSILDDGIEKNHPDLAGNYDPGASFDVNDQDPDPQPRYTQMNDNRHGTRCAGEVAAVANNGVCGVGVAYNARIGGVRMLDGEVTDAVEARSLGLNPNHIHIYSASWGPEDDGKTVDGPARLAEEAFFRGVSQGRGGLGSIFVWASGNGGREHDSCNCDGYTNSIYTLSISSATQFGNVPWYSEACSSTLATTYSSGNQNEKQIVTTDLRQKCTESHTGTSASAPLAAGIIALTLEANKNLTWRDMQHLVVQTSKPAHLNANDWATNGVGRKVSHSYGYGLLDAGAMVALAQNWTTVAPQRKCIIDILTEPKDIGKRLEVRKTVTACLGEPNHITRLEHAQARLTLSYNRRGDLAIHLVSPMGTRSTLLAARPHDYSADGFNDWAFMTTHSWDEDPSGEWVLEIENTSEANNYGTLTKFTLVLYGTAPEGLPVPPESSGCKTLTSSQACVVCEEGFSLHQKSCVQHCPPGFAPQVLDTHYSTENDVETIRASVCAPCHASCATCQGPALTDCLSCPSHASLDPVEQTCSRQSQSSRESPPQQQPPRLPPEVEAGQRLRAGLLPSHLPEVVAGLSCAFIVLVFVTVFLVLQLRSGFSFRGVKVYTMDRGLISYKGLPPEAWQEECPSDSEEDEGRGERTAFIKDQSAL

SMILES	Potency
COc1c2occc2cc2ccc(=O)oc12	inactive
O=C(O)c1cn(-c2ccc(F)cc2)c2cc(N3CCNCC3)c(F)cc2c1=O	24.1 µM (active)
N[C@@H](Cc1cc(I)c(Oc2cc(I)c(O)c(I)c2)c(I)c1)C(=O)O	inactive
Cc1nc(-c2ccc(OCC(C)C)c(C#N)c2)sc1C(=O)O	24.1 µM (active)
O=c1c(O)c(-c2ccc(O)cc2O)oc2cc(O)cc(O)c12	inactive
S=c1nc[nH]c2nc[nH]c12	inactive

Tested on: Zika virus NS2B-NS3 protease (unlinked)
Test: Optimization of GU AMC qHTS for Zika virus inhibitors: Unlinked NS2B-NS3 protease assay (AID 1347151); further: nearly all actives have a fitted effect of over 80% in size
Details: recombinant ZIKV NS2B-NS3 protease, fluorogenic AMC substrate; series mostly up to 52.5 µM
Outline: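 Fluorescence read-out (340 nm ex / 450 nm em) of AMC peptide cleavage, taken immediately and after 15 min at room temperature (~20% conversion). Enzyme was the unlinked NS2B–NS3 complex at 25 nM in Tris pH 8.0 buffer.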

SMILES	Potency
NCCCCNCCCN	inactive
Cc1cc(Cl)ccc1OCCCC(=O)NO	inactive
CC(C)c1ccc2c(c1)c(SC(C)(C)C)c(CC(C)(C)C(=O)O)n2Cc1ccc(Cl)cc1	1.34 µM (active)
CC1(C)C(=O)N(CCN2CCC(C(=O)c3ccc(F)cc3)CC2)c2ccccc21	inactive
CC(=O)NC[C@H]1CN(c2ccc(N3CCOCC3)c(F)c2)C(=O)O1	inactive
O=C(O)c1cccnc1Nc1cccc(C(F)(F)F)c1	inactive
O=c1cc(N2CCOCC2)oc2c(-c3ccccc3)cccc12	26.7 µM (active)
NNc1nncc2ccccc12	inactive
O=C1c2ccccc2-c2n[nH]c3cccc1c23	11.9 µM (active)
Cc1cc(O)c2c(c1)C(=O)c1cc(O)cc(O)c1C2=O	15 µM (active)
Cc1cccc(C#Cc2ccccc2)n1	inactive
Clc1ccc2c(N3CCN(CCCN4CCN(c5ccnc6cc(Cl)ccc56)CC4)CC3)ccnc2c1	inactive
O=c1c(O)c(-c2ccc(O)cc2O)oc2cc(O)cc(O)c12	11.9 µM (active)
Nc1nc(N)c(N=O)c(OCC2CCCCC2)n1	inactive
S=c1nc[nH]c2nc[nH]c12	inactive
CNC[C@H](O)c1ccc(O)c(O)c1	inactive
CC1(C)NC(=O)N(c2ccc([N+](=O)[O-])c(C(F)(F)F)c2)C1=O	inactive
COc1ccccc1N1CCN(CCN(C(=O)C2CCCCC2)c2ccccn2)CC1	inactive
Cc1cccc(-c2[nH]ncc2-c2ccc3ncccc3n2)n1	inactive
CCOC(=O)C(C)Oc1cccc2c(=O)n(CC(=O)Nc3ccc4c(c3)OCCO4)ccc12 (configuration not stated)	21.2 µM (active)
COc1ccc2cc([C@H](C)C(=O)O)ccc2c1	23.8 µM (active)
CN(C)CCCC1(c2ccc(F)cc2)OCc2cc(C#N)ccc21 (configuration not stated)	inactive
C[C@@H](c1ncncc1F)[C@](O)(Cn1cncn1)c1ccc(F)cc1F	inactive
O=C(c1ccccc1)c1ccc2n1CCC2C(=O)O (configuration not stated)	inactive
C[C@@H](N)C1CCC(C(=O)Nc2ccncc2)CC1 (some centres not stated)	inactive
CC(=O)N1CCN(c2ccc(OC[C@H]3CO[C@](Cn4ccnc4)(c4ccc(Cl)cc4Cl)O3)cc2)CC1	inactive
